Source: PubChem BioAssay
An excerpt weighted towards active compounds, which were near 1.8% of everything screened.
hiPSC survival: enhancers of single-cell hiPSC survival, primary screen, ATPlite luminescence; 100% = ROCK inhibitor wells, 0% = DMSO; survival enhancement, % at 20 µM; hit rate 0.044% among 360,000; AID 602274, 2012; in the data active means survival enhancement above about 18%;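 further: cells exposed to compounds for 16 hours before the ATP read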
GSIS activator: GLuc luminescence reporter in INS-1E cells, primary screen for activators of glucose-dependent secretion of insulin; INS-1E GLuc reporter insulin secretion, 2-3 h; activation, % at 16.6 µM; hit rate 0.61% among 370,000;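 active means lowest replicate activation of at least 40%, so every replicate reaches that level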
ABCB6 inh MLPCN: ABCB6 transporter inhibitors, primary screen, K562-ABCB6 cells, flow cytometry, MLPCN library | hit rate 0.19% among 360,000 | K562-ABCB6 porphyrin accumulation, 1 h; stronger effect = lower value | ATP-binding cassette sub-family B member 6 (Homo sapiens), Q9NP58 | fluorescence ratio to DMSO, % at 10 µM;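 active means fluorescence ratio to DMSO below 75%, the collection mean minus 3 SD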;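 further: signal is porphyrin accumulated inside mitochondria; lower ratio means ABCB6 inhibition with less porphyrin fluorescence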
NRP1-CendR mod: modulators of CendR peptide binding to NRP-1, primary screen, biochemical, fluorescence polarization, uHTS; Neuropilin-1 (Homo sapiens), O14786; FAM-RPARPAR peptide binding to NRP-1; inhibition, % at 25 µM; hit rate 0.85% among 360,000; AID 602438, 2012;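 active means inhibition or corrected inhibition above about 18%, plus a signal ratio from 0.5 to 1.5, limit read from the data, passing the limit was not always enough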
ARNT TACC3 PPI: disruptors of ARNT/TACC3 protein interaction, primary screen, biochemical, AlphaScreen, single concentration. Transforming acidic coiled-coil-containing protein 3 (Homo sapiens), Q9Y6A5. AlphaScreen His-ARNT PAS-B/GST-TACC3 binding, luminescence; TACC3 fragment carries E629A point mutation. inhibition, % at 9.99 µM. hit rate 0.66% among 390,000;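 active means mean inhibition of replicates at least 50% and at least half of replicates each reaching 50%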
Large screens that a line does not name were inactive.

Cc1ccc(O)c(CP(=O)(c2ccccc2)c2ccccc2)c1	GSIS activator 44
CC(C)Cn1c(SCC(=O)Nc2ccc3[nH]c(=O)[nH]c3c2)nc2ccccc2c1=O	GSIS activator 45
Fc1ccc(NC(=S)Nc2cccc3ccccc23)cc1	NRP1-CendR mod 28
CO[C@@H]1CN(C)C(=O)c2cc(NC(=O)C3CC3)ccc2OC[C@@H](C)N(CCc2ccccc2)C[C@@H]1C	none (no result: hiPSC survival, ABCB6 inh MLPCN, NRP1-CendR mod)
CC(C)(C)c1ccc(S(=O)(=O)NC(=O)C2(C)CCN2C(=O)Cc2cc(F)ccc2F)cc1 (stereo not given)	none (no result: ARNT TACC3 PPI)
CC(=O)OCC1OC(OCc2cn(C[C@H]3CC[C@H](Cn4cc(COC5OC(COC(C)=O)C(OC(C)=O)C(OC(C)=O)C5OC(C)=O)nn4)O3)nn2)C(OC(C)=O)C(OC(C)=O)C1OC(C)=O (stereo not given in full)	NRP1-CendR mod 19
Cc1ccccc1OCC(=O)N/N=C/c1cccc2cccnc12	ARNT TACC3 PPI 65
O=S(=O)(/N=C(\c1ccccc1)N1CCOCC1)c1cccs1	NRP1-CendR mod 27 (no result: GSIS activator)
CC(C)(C)OC(=O)N1CCC[C@H]1C(=O)N/N=C/c1cccc2cccnc12	ARNT TACC3 PPI 91
COC(=O)c1ccc(C)c(NC(=O)COC(=O)C2CC3CCCC(C2)C3=O)c1 (stereo not given)	none
Cc1noc(C)c1NC(=O)Nc1ccc2c(c1)C(=O)N([C@H](C)CO)C[C@H](C)[C@H](CN(C)S(=O)(=O)c1cn(C)cn1)OCCCC[C@H](C)O2	none (no result: hiPSC survival, ABCB6 inh MLPCN, NRP1-CendR mod)
O=C(CC1NC(=O)NC1=O)Nc1ccccc1 (stereo not given)	NRP1-CendR mod 27 (no result: GSIS activator)
Cc1ccc(NC(=O)CN(C)C(=O)COC(=O)COc2ccc(C#N)cc2)cc1	none
O=C1CCN(CCc2ccccc2)CCN1CCSc1ccc(Br)cc1	NRP1-CendR mod 23
Cc1ccc2[nH]c(=O)c(C3C(C#N)=C(N)Oc4c3ccc3cccnc43)cc2c1 (stereo not given)	ARNT TACC3 PPI 50 (no result: GSIS activator)
N=c1n(Cc2ccccc2)c2ccccc2n1CC(O)COc1ccccc1 (stereo not given)	none (no result: GSIS activator)
C[C@@H]1CN([C@@H](C)CO)C(=O)c2cccc(NS(=O)(=O)c3ccc(Cl)cc3)c2O[C@@H]1CN(C)Cc1ccc(Cl)c(Cl)c1	none (no result: hiPSC survival, ABCB6 inh MLPCN, NRP1-CendR mod)
COc1ccc(Nc2nc3c(C)cccc3cc2C#N)cc1	NRP1-CendR mod 38.0
O=C1C2C(c3ccccc3)C=CC(c3ccccc3)C2C(=O)N1CCCO (stereo not given)	NRP1-CendR mod 22 (no result: GSIS activator)
COc1ccc(CN(C)C[C@H]2OCCCC[C@H](C)Oc3ccc(NS(=O)(=O)c4cccs4)cc3C(=O)N([C@@H](C)CO)C[C@@H]2C)cc1	none (no result: hiPSC survival, ABCB6 inh MLPCN, NRP1-CendR mod)
C[C@@H]1CN([C@@H](C)CO)C(=O)c2cc(NS(=O)(=O)c3ccc(Cl)cc3)ccc2O[C@H]1CN(C)C	none (no result: hiPSC survival, ABCB6 inh MLPCN, NRP1-CendR mod, ARNT TACC3 PPI)
CO[C@@H]1CN(C)C(=O)c2ccc(NC(=O)C3CC3)cc2OC[C@@H](C)N(C(=O)C2CCCCC2)C[C@H]1C	none (no result: hiPSC survival, ABCB6 inh MLPCN, NRP1-CendR mod, ARNT TACC3 PPI)
C[C@@H]1CN([C@@H](C)CO)C(=O)c2cc(C#CC3CCCCC3)cnc2O[C@@H]1CN(C)S(=O)(=O)c1ccccc1	none (no result: hiPSC survival, ABCB6 inh MLPCN, NRP1-CendR mod)
C[C@@H]1CN([C@H](C)CO)C(=O)Cc2cc(NC(=O)C3CC3)ccc2O[C@@H]1CN(C)S(C)(=O)=O	none (no result: hiPSC survival, ABCB6 inh MLPCN, NRP1-CendR mod)
Cc1cccc(-n2ccc(=O)c(C(=O)Nc3ccc(S(=O)(=O)Nc4onc(C)c4C)cc3)n2)c1	NRP1-CendR mod 36.3
CC(C)C#Cc1ccc([C@@H]2[C@H](CO)N3C(=O)CN(C(=O)C4CCCCC4)C[C@@H]23)cc1	none (no result: hiPSC survival, ABCB6 inh MLPCN, NRP1-CendR mod, ARNT TACC3 PPI)
CCCN(C#N)c1nc(NCC)nc(NC(C)C)n1	none (no result: GSIS activator)
C[C@H](CO)N1C[C@H](C)[C@@H](CN(C)Cc2ccc(C(=O)O)cc2)Oc2ccc(NS(=O)(=O)c3cccs3)cc2CC1=O	none (no result: hiPSC survival, ABCB6 inh MLPCN, NRP1-CendR mod, ARNT TACC3 PPI)
COCCN1C(=O)/C(=C2/C(=O)N(CC(=O)Nc3ccccc3Cl)c3ccccc32)SC1=S	NRP1-CendR mod 28
O=C(Nc1nnc(C2=COCCO2)o1)c1cccc(F)c1	none
CCC(C)Nc1nc(N)c([N+](=O)[O-])c(Nc2ccccc2OC)n1 (stereo not given)	none
C[C@H](CO)N1C[C@H](C)[C@@H](CN(C)C(=O)CCCN(C)C)OCCCC[C@H](C)Oc2ccc(NC(=O)CCC(F)(F)F)cc2C1=O	none (no result: hiPSC survival, ABCB6 inh MLPCN, NRP1-CendR mod)
Cc1ccc(S(=O)(=O)N2CCC[C@H]2C(=O)NC2=NCCS2)cc1	NRP1-CendR mod 24 (no result: GSIS activator)
CCC(=O)N(C)C[C@@H]1Oc2ncc(-c3ccc(C)cc3)cc2C(=O)N([C@H](C)CO)C[C@@H]1C	none (no result: hiPSC survival, ABCB6 inh MLPCN, NRP1-CendR mod)
Cc1cc(C)cc(NC(=S)Nc2cccc3ccccc23)c1	none
Cc1ccccc1N1CCN(C2=NC(=O)/C(=C/c3cn[nH]c3-c3ccccc3)S2)CC1	ARNT TACC3 PPI 21
Cc1ccc(-c2csc(NCCc3nc4cc(Cl)c(Cl)cc4n3CCCO)n2)cc1	none
O=C(NNC(=O)c1ccccn1)c1cccc([N+](=O)[O-])c1	ARNT TACC3 PPI 66.7
CCN(CC)C(=O)c1cccc(-c2csc(C(NC(C)=O)c3cccc(OC)c3)n2)c1 (stereo not given)	NRP1-CendR mod 22.5 (no result: ARNT TACC3 PPI)
CC=Cc1ccc2n(c1=O)C[C@@H]1[C@@H](CO)[C@H](C(=O)NCC)[C@H]2N1S(=O)(=O)c1cn(C)cn1 (mixture of isomers)	none (no result: hiPSC survival, ABCB6 inh MLPCN, NRP1-CendR mod)
Oc1ccc(/C=N/n2c(-c3ccco3)csc2=Nc2cccnc2)c(O)c1	ARNT TACC3 PPI 64
COc1ccccc1OCCn1ccnc1	none
Cc1ccc(S(=O)(=O)N2CCCC(C(=O)NC3=NCCS3)C2)cc1 (stereo not given)	none (no result: GSIS activator)
CCCCC[C@@H](/C=C/C1C(=O)C=C[C@H]1C/C=C\CCCC(=O)OC)OC(C)=O (stereo not given in full)	GSIS activator 46.4
O=C(Nc1ccnn1C1CCN(C(=O)c2c(F)cccc2F)CC1)C1CC1	NRP1-CendR mod 25 (no result: ARNT TACC3 PPI)
C[C@@H]1CN(C)C(=O)Cc2cc(NS(C)(=O)=O)ccc2O[C@@H]1CN(C)S(C)(=O)=O	none (no result: hiPSC survival, ABCB6 inh MLPCN, NRP1-CendR mod, ARNT TACC3 PPI)
COc1cccc(C(=O)Nc2ccc3c(c2)C(=O)N(C)[C@@H]2CC[C@@H](CC(=O)NCc4ccccc4F)O[C@H]2CO3)c1	none (no result: hiPSC survival, ABCB6 inh MLPCN, NRP1-CendR mod, ARNT TACC3 PPI)
C[C@@H]1CN([C@H](C)CO)C(=O)Cc2cc(NC(=O)C3CCCCC3)ccc2O[C@H]1CN(C)Cc1ccc2c(c1)OCO2	none (no result: hiPSC survival, ABCB6 inh MLPCN, NRP1-CendR mod)
COc1ccc(CN2CC3(CCN(C(=O)Nc4cccc(F)c4)CC3)c3c([nH]c4cc(OC)ccc34)[C@@H]2CO)cc1	none (no result: hiPSC survival, ABCB6 inh MLPCN, NRP1-CendR mod, ARNT TACC3 PPI)
COc1ccc(NC(=O)c2cc([N+](=O)[O-])ccc2NC(=O)CNCc2ccccn2)c(OC)c1	ARNT TACC3 PPI 46.1
O=C(O)COc1ccccc1-c1ccccc1	GSIS activator 41
Cc1ccc(Nc2ncnc3sccc23)c(C)c1	GSIS activator 42
O=c1c(CO)cc(CO)cc(CO)c1O	ARNT TACC3 PPI 74
COc1ccc(-c2ccc(SCc3ccccn3)nn2)cc1OC	GSIS activator 83
Cc1ccc(Nc2c(-c3ccccc3O)nc3cnccn23)cc1	none
CC(C)C(=O)NNC(=O)c1ccccn1	ARNT TACC3 PPI 51.4
